Source: PubChem BioAssay (NCATS)
Records with an inconclusive call do not appear. For some assays here: Potency and affinity values are given separately. Activity calls are given as the source filed them. Unless noted, how the calls were made is not given here.

Assays:
[1] = Ebola virus entry assay, green fluorescence channel
[2] = Ebola virus entry assay, ratio channel
[3] = Ebola virus entry assay, green channel fluorescence
[4] = Ebola virus entry assay, reporter ratio channel; AC50: Channel type: primary unless noted; outcome: Channel type: primary unless noted
[5] = Ebola virus entry assay, blue channel (ratio component)
[6] = qHTS assay for measurement of the activity of small molecule inhibitors on Zika virus induced Caspase-3 activity in human iPSC derived neural progenitor cells (hNPCs) (AID 1224857; active means well fitted inhibition curve with a large enough effect; further: % of control where 0% means no effect; nearly all actives have a fitted effect of over 65% in size); settings: hNPCs ZIKV-induced caspase-3/7, Caspase-Glo luminescence, 6 h; series mostly up to 45.7 µM
Outline: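 Percent inhibition of virus-induced caspase-3/7 luminescence (Caspase-Glo), scaled between uninfected cells and Zika-infected cells. hNPCs received compound 1 hr before ZIKV at 2 FFU/cell, with 6 hours infection at 37 C.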

[7] = qHTS assay for measurement of the activity of small molecule inhibitors on Zika virus induced Caspase-3 activity in human astrocytoma cells (AID 1224859; active means well fitted inhibition curve with a large enough effect;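 further: plate controls were ZIKV-infected untreated cells for no effect and uninfected cells for full effect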); settings: SNB-19 ZIKV-induced caspase-3/7, luminescence, 6 h; series mostly up to 45.7 µM
Outline: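 Luminescent caspase-3/7 read-out (30 min reagent, room temperature) in human SNB-19 cells infected 6 h with ZIKV (2 FFU/cell) after 1 h compound pre-incubation; Data were normalised to uninfected and infected wells.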

[8] = qHTS profiling of the MIPE4 collection as inhibitors of Plasmodium falciparum (DD2) proliferation (AID 743345); settings: P. falciparum Dd2 in erythrocytes, SYBR Green DNA, 72 h; at 28.5 µM (top of the series) unless noted
Outline: (§1)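 Erythrocytes infected with P. falciparum (0.3% parasitemia, 2.5% hematocrit) incubated with compounds 72 h at 37 C, 5% CO2. Lysis with saponin/Triton buffer containing SYBR Green I, overnight at room temperature in the dark; DNA fluorescence (485/535 nm) normalised to 0.29 uM artemisinin and DMSO.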

[9] = qHTS profiling of the MIPE4 collection as inhibitors of Plasmodium falciparum (DD2) proliferation (Rep 2) (AID 743346); settings: P. falciparum Dd2 in erythrocytes, SYBR Green DNA, 72 h; at 28.5 µM (top of the series) unless noted
Outline: as §1

[10] = qHTS profiling of the MIPE4 collection as inhibitors of Plasmodium falciparum (HB3) proliferation (AID 743347);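 further: plate controls were DMSO vehicle wells for no effect and artemisinin wells for full effect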; settings: P. falciparum HB3 in erythrocytes, SYBR Green DNA, 72 h; at 28.5 µM (top of the series) unless noted
Outline: as §1

[11] = High-throughput drug toxicity screening in the BPDCN cell line Cal-1 (AID 1224825); settings: Cal-1 BPDCN cell viability, qHTS; at 45.8 µM (top of the series) unless noted;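 further: cells exposed to compounds for 48 h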
Outline: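 500 Cal-1 cells/well, RPMI + glutamine + 10% FBS (phenol red-free); cpd added by pin tool; 48 h, 37C, 5% CO2; CTG 15 min RT, lumi read. Normalised: DMSO 100%, bortezomib 9.2 uM 0%.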
Wherever efficacy is given: 0% is about no effect.

CCC(C)(C)c1ccc(O)cc1
inactive: efficacy [1] 13.1% | outcome [2] | outcome [3] | outcome [4] | outcome [5] | outcome [6] | outcome [7]

CCC1(CC)C(=O)C=CNC1=O
inactive: efficacy [1] -31% | outcome [2] | outcome [3] | outcome [4] | outcome [5] | outcome [6] | outcome [7]

CCOC(=O)CC(SP(=S)(OC)OC)C(=O)OCC (stereo not drawn)
inactive: efficacy [1] -13.3% | outcome [2] | outcome [3] | outcome [4] | outcome [5] | outcome [6] | outcome [7]

Clc1cccc(SC2CCNCC2)n1
inactive: efficacy [1] -16% | outcome [2] | outcome [3] | outcome [4] | outcome [5] | outcome [6] | outcome [7]

O=c1c(C2CC(c3ccc(-c4ccc(Br)cc4)cc3)Cc3ccccc32)c(O)sc2ccccc12 (stereo not drawn)
inactive: efficacy [1] 37.1% | outcome [2] | outcome [4] | outcome [5] | outcome [6] | outcome [7]

CCN(CC)C(=O)[C@@H]1C=C2c3cccc4[nH]cc(c34)C[C@H]2N(C)C1
inactive: efficacy [1] 49.3% | outcome [2] | outcome [4] | outcome [6] | outcome [7]

O=C1OC(c2ccc(O)c(S(=O)(=O)O)c2)(c2ccc(O)c(S(=O)(=O)O)c2)c2c(Br)c(Br)c(Br)c(Br)c21
inactive: efficacy [1] 32.9% | outcome [2] | outcome [3] | outcome [4] | outcome [5] | outcome [6] | outcome [7]

Nc1ccc(/C=C/c2ccc(N)cc2S(=O)(=O)O)c(S(=O)(=O)O)c1
inactive: efficacy [1] 21.3% | outcome [3] | outcome [4] | outcome [5]

C/C(=N\O)[C@@H](C)NCC(C)(C)CN[C@H](C)/C(C)=N/O
inactive: efficacy [1] -29.3% | outcome [3] | outcome [4] | outcome [5]

Nc1ccc([As](=O)(O)O)cc1
inactive: efficacy [1] -24.9% | outcome [2] | outcome [3] | outcome [4] | outcome [5] | outcome [6] | outcome [7]

CN1CC[C@]23c4c5ccc(O)c4O[C@H]2[C@@H](O)C=C[C@H]3[C@H]1C5
active: AC50 [4] 35500 nM
inactive: efficacy [1] 19.5% | outcome [2] | outcome [3] | outcome [6] | outcome [7]

C[C@]12CC[C@H]3[C@@H](CC[C@@]45O[C@H]4C(O)=C(C#N)C[C@]35C)[C@H]1CC[C@H]2O
51.6%: viability (% of control) [11]
90.1%: growth, % of control [10]
70.8%: parasite growth remaining, % of DMSO control (lower = more inhibition) [8]
inactive: efficacy [1] 26.8% | outcome [2] | outcome [4] | outcome [5] | outcome [6] | outcome [7]
55.7%: parasite growth, % of control (lower = inhibition) [9]

C#C[C@]1(O)CC[C@H]2[C@@H]3CCC4=CC(=O)CC[C@]4(C)[C@H]3CC[C@@]21C
inactive: efficacy [1] -17.3% | outcome [2] | outcome [3] | outcome [4] | outcome [5] | outcome [6] | outcome [7]

CC(C)(C)CC(C)(C)c1ccc(OCCOCC[N+](C)(C)Cc2ccccc2)cc1
active: AC50 [2] 2510 nM | AC50 [4] 2510 nM
inactive: efficacy [1] -219%

CN1N=C(C(N)=O)CCC1=O
inactive: efficacy [1] -14% | outcome [3] | outcome [4] | outcome [5]

COc1ccc2c(c1)c(CC(=O)OC/C=C(\C)CC/C=C(\C)CCC=C(C)C)c(C)n2C(=O)c1ccc(Cl)cc1
inactive: efficacy [1] 62.6% | outcome [2] | outcome [4] | outcome [5]

CN(c1nccc(=O)[nH]1)C1CCN(c2nc3ccccc3n2Cc2ccc(F)cc2)CC1
inactive: efficacy [1] 66.4% | outcome [2] | outcome [4] | outcome [5]

CC(C)=CC1C(C(=O)OCN2C(=O)C3=C(CCCC3)C2=O)C1(C)C (stereo not drawn)
inactive: efficacy [1] 28% | outcome [2] | outcome [3] | outcome [4] | outcome [5] | outcome [6] | outcome [7]

Cc1c(C(=O)NCCO)[n+](=O)c2ccccc2n1[O-]
inactive: efficacy [1] -17% | outcome [3] | outcome [4] | outcome [5]

COP(=S)(OC)SCN1C(=O)c2ccccc2C1=O
inactive: efficacy [1] -28.1% | outcome [2] | outcome [3] | outcome [4] | outcome [5] | outcome [7]

ClCCN1CCCC1
inactive: efficacy [1] -44.4% | outcome [2] | outcome [3] | outcome [4] | outcome [5] | outcome [6] | outcome [7]

CCCCCCCCCCCCCCCCCCO
inactive: efficacy [1] -11.3% | outcome [3] | outcome [4] | outcome [5]

C[C@]12CCC(=O)C=C1CC[C@@H]1[C@@H]2CC[C@]2(C)C(=O)CC[C@@H]12
inactive: efficacy [1] 19.1% | outcome [2] | outcome [3] | outcome [4] | outcome [5] | outcome [6] | outcome [7]

Cc1ccc(S(=O)(=O)NC(=O)NC2CCCCC2)cc1
inactive: efficacy [1] -18.8% | outcome [3] | outcome [4] | outcome [5]

O=C(c1ccccc1)c1ccccc1
inactive: efficacy [1] 10.2% | outcome [3] | outcome [4] | outcome [5]

CCN(CC)CCNC(=O)c1cc(S(C)(=O)=O)ccc1OC
inactive: efficacy [1] -10.9% | outcome [3] | outcome [4] | outcome [5]

Cc1c(C(=O)O)c(O)cc2c1C(=O)c1c(O)c([C@@H]3O[C@H](CO)[C@@H](O)[C@H](O)[C@H]3O)c(O)c(O)c1C2=O
inactive: efficacy [1] -19.5% | outcome [3] | outcome [4] | outcome [5]

CC(C(=O)O)c1cccc(Oc2ccccc2)c1 (stereo not drawn)
inactive: efficacy [1] 18.1% | outcome [3] | outcome [4] | outcome [5]

Nc1cc(C(Cl)=C(Cl)Cl)c(S(N)(=O)=O)cc1S(N)(=O)=O
inactive: efficacy [1] -15.2% | outcome [3] | outcome [4] | outcome [5]
